These results are taken from PubChem BioAssay (NCATS).

Records with an inconclusive call do not appear. Activity calls are given as the source filed them. Unless noted, calls follow the shape of the dose curve; as a rule, active = well fitted curve in the direction sought with a large enough effect; inconclusive = small, poorly fitted or top-dose-only effect, or another doubt; inactive = no such curve, though single readings can be large; an effect the other way counts as inactive or inconclusive.

Assay [1] has as its target Lysosomal acid glucosylceramidase (Homo sapiens) (UniProt P04062). The assay is described as follows: Glucocerebrosidase-p2 (AID 348; in the data active = potency below about 10 µM; also: potency is read from the fitted curve at half-maximal effect). Conditions: purified GBA, blue fluorogenic substrate, 40 min. The gist of the method:
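Compounds titrated from 0.6 nM upwards against 0.2 nM enzyme in pH 5.9 citric acid/KH2PO4, taurocholate, tween-20; blue fluorogenic substrate 80 uM, 40 min room temperature, stopped and read Ex 365/Em 440 for AC50.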

For assay [2], the target named is Cytochrome P450 1A2 (Homo sapiens) (UniProt P05177). Briefly: p450-cyp1a2 (AID 410; calls by dose curve; also: potency is read from the fitted curve at half-maximal effect). As to conditions: recombinant CYP1A2, luciferin-ME demethylation, luminescence; series mostly up to 57 µM. The gist of the method: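 Human CYP1A2 (20nM) demethylated Luciferin-ME at its Km (100uM) in 100mM KPO4. After 10 min compound preincubation, NADPH regeneration ran the reaction 60 min at room temperature. Luciferin was read by luminescence, normalized to 57 uM furafylline.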

Assay [3] is described as follows: NFAT Signaling Pathway (AID 444; active = well fitted curve in either direction with a large enough effect, not every such curve was filed as active;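 also: carbachol stimulus at about its EC50 of 1 µM final; % is scaled to controls: 0 for no effect and ±100 for the full control effect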). Conditions: Jurkat NFAT-bla M1, carbachol, beta-lactamase ratio, 5 h; at 7.69 µM (top of the series) unless noted. The method, boiled down: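 Jurkat cells carrying an NFAT-driven β-lactamase reporter and co-transfected muscarinic M1 receptor were treated with compound plus carbachol (1 uM final, an EC50 level) for 5 h at 37 °C. CCF4 loading followed for 1 h at RT; 460/530 nm ratio gave %activity.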

Assay [4] in a line: Stat Signaling Pathway (AID 446; active = well fitted curve in either direction with a large enough effect, not every such curve was filed as active;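 also: ME-180 cervical cancer cells given 40 pM IL-6 alongside compound; SIE-controlled beta-lactamase reporter measured as 460/530 nm FRET emission ratio; % is scaled to controls: 0 for no effect and ±100 for the full control effect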). Conditions: ME-180 SIE beta-lactamase reporter, IL-6 stimulated, 5 h; at 7.69 µM (top of the series) unless noted. The gist of the method:
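IL-6/STAT signaling read in ME-180 cells via an SIE beta-lactamase reporter. Stimulus was 40 pM IL-6 (its AC50) for 5 hrs, so both activation and inhibition register.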

For assay [5], the target named is Glucocorticoid receptor (Homo sapiens) (UniProt P04150). The assay is described as follows: GR-EFC Redistribution (AID 451; calls by dose curve; also: potency is read from the fitted curve at half-maximal effect). Conditions: CHO-K1 GR-EFC translocation, beta-gal luminescence, 2 h. The method, boiled down: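 CHO-K1 cells stably expressing nuclear-localized β-gal enzyme acceptor and GR fused C-terminally to the enzyme donor fragment; ligand-driven nuclear translocation restores β-gal by complementation. Compounds titrated up to 46 uM final, 2 h at 37 °C; luminescence read.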

The target of assay [6] is Mitogen-activated protein kinase 10 (Mus musculus) (UniProt Q61831). Briefly: JNK3 AlphaScreen Assay (AID 530; active = well fitted curve in either direction with a large enough effect, not every such curve was filed as active;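 also: kinase came from lysate of stimulated human HepG2 cells; % is scaled to controls: 0 for no effect and ±100 for the full control effect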). As to conditions: JNK3 lysate, c-Jun phosphorylation; series mostly up to 57.1 µM. The gist of the method: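 JNK3 came from HepG2 lysates pre-activated with IL-1beta and TNF-alpha and phosphorylated biotinylated GST-cJun (1-79) at 10 uM ATP, pH 7.6, room temperature. Compounds were titrated. AlphaScreen signal used anti-phospho-cJun (Ser73) antibody.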
(Alpha assays give light when donor and acceptor beads are brought close together.)

Assay [7] has as its target 3',5'-cyclic-AMP phosphodiesterase 4B (Homo sapiens) (UniProt Q07343). The assay is described as follows: qHTS Assay for Inhibitors of PDE-IV (AID 607; active = well fitted activation curve with a large enough effect in the main read-out, with a control signal flat, not every such curve was filed as active; also: % of control where 0% means no effect). As to conditions: HEK293 ACTOne CNG channel cells, membrane potential fluorescence; series mostly up to 22.9 µM. The gist of the method:
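Live HEK293 cells with a modified cyclic nucleotide-gated (CNG) channel report intracellular cAMP via membrane-potential dye fluorescence (ex 535/em 590 nm). Endogenous PDE-IV was targeted. Compounds were tested at up to 22.9 uM final; RO 20-1724 100 uM served as control.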

In assay [8] the target is Cytochrome P450 3A4 (Homo sapiens) (UniProt P08684). The assay is described as follows: qHTS Assay for Activators of Cytochrome P450 3A4 (AID 885). Also: nearly all actives have a fitted effect of over 65% in size. Conditions: recombinant CYP3A4, Luciferin-PPXE luminescence, 60 min; series mostly up to 57.1 µM. The method, boiled down:
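Quantitative HTS format: compounds preincubated with 20nM human CYP3A4 and Luciferin-PPXE substrate at KM, reaction started by NADPH regeneration, stopped after 60 min, luciferase luminescence read 20 min later.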

Assay [9] in a line: qHTS Assay for Lipid Storage Modulators (AID 1519; calls by dose curve). Conditions: Drosophila S3 cells, BODIPY lipid droplet/cell ratio, laser cytometry, cells loaded with oleic acid; for activity change, negative = inhibition: at 57.5 µM (top of the series). The method, boiled down: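 Cells seeded at 5,000 per well were treated with compounds over a concentration series and loaded with oleic acid (400 uM, as added). Lipid droplet fluorescence (488 nm excitation, 500-530 nm channel) was read by laser-scanning cytometry and normalized to 20 uM Triacsin C.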
(qHTS replaces the single test concentration by a dilution series.)

The nature of assay [10]: Primary qHTS for small molecule stabilizers of the endoplasmic reticulum resident proteome: Secreted ER Calcium Modulated Protein (SERCaMP) assay (AID 1508630). Also: % is scaled to controls: 0 for no effect and ±100 for the full control effect. Conditions: SH-SY5Y GLuc-SERCaMP (Gaussia luciferase released on ER calcium loss) secretion, thapsigargin, luminescence; series mostly up to 38.4 µM. The method, boiled down: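 GLuc-SERCaMP-expressing SH-SY5Y cells, pretreated 16 h with compound, are challenged with thapsigargin to empty ER calcium stores; after 4 h, coelenterazine is added directly to the medium and luminescence is imaged.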

The nature of assay [11]: AP1 Signaling Pathway (AID 357; active = well fitted curve in either direction with a large enough effect, not every such curve was filed as active; also: % is scaled to controls: 0 for no effect and ±100 for the full control effect). Conditions: ME-180 (cervical carcinoma) AP-1-bla reporter, EGF-induced, beta-lactamase ratio, 5 h; at 7.69 µM (top of the series) unless noted. The method, boiled down: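 AP-1-bla ME-180 cells with beta-lactamase reporter under AP-1 response element, stimulated with EC50 EGF; compounds titrated, 5 hours at 37 degrees Celsius. CCF4 read at 460/530 nm ratio; positive and negative modulators judged by AC50.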

In assay [12] the target is Glucocorticoid receptor (Homo sapiens) (UniProt P04150). The assay is described as follows: GR-GFP Redistribution (AID 450;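 active = compounds whose dose series gives a full or clear partial fitted curve of increased nuclear translocation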; also: potency is read from the fitted curve at half-maximal effect). As to conditions: U2OS GR-GFP nuclear translocation, laser cytometry, 2 h.
Assay [13] concerns the target Cytochrome P450 2C9 (Homo sapiens) (UniProt P11712). The assay is described as follows: qHTS Assay for Inhibitors and Substrates of Cytochrome P450 2C9 (AID 883). Also: % is scaled to controls: 0 for no effect and ±100 for the full control effect; nearly all actives have a fitted effect of over 60% in size. As to conditions: recombinant CYP2C9, luciferin-H luminescence, 60 min; series mostly up to 57.1 µM. The gist of the method:
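A luminogenic readout tracked human CYP2C9 (10nM) converting deoxyluciferin (100uM, at KM) in 25mM KPO4 during 60 min at 37C with regenerated NADPH. Values normalized to 57uM sulphaphenazole as complete inhibition.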

Assay [14] in a line: Confirmation and Secondary Assay for Modulators of Hemoglobin Beta Chain Splicing at IVS2 654 locus (AID 910).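 Also: per-well total GFP intensity by laser scanning cytometry after 2-day treatment; % of control where 0% means no effect.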 As to conditions: HeLa EGFP-654 splicing reporter, GFP fluorescence, 48 h; series mostly up to 38.3 µM. The gist of the method: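 HeLa cells stably carrying EGFP interrupted by mutant beta-globin IVS2-654 intron (CMV-driven) were treated with compound for 2 days at 37C; corrected splicing was scored as total peak GFP intensity per well (488 nm excitation, 500-520 nm emission).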

Assay [15] is described as follows: Confirmation and Secondary Assay for Modulators of Hemoglobin Beta Chain Splicing at IVS2 705 locus (AID 930).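 Also: HeLa cells stably expressing the EGFP-705 splicing reporter; GFP fluorescence per well restored by corrected splicing of the IVS2-705 intron in EGFP; % of control where 0% means no effect.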 Conditions: HeLa EGFP-705 splicing reporter, GFP fluorescence, 48 h; series mostly up to 38.3 µM. The gist of the method:
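Fluorescence gain (488 nm laser, 500-520 nm PMT) reflects restored correct splicing of a mutant IVS2-705 intron inside EGFP in stably transfected HeLa cells after 2-day compound treatment.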

The target of assay [16] is Ubiquitin carboxyl-terminal hydrolase 1 (Homo sapiens) (UniProt O94782). The assay is described as follows: Inhibitors of USP1/UAF1: Pilot qHTS (AID 504865).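 Also: rhodamine fluorescence freed from ubiquitin-rhodamine substrate followed over time; top concentration of the series differs between compounds; % is scaled to controls: 0 for no effect and ±100 for the full control effect; nearly all actives have a fitted effect of over 35% in size.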 As to conditions: purified USP1/UAF1, Ub-rhodamine cleavage fluorescence; series mostly up to 54.9 µM. The method, boiled down: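 USP1/UAF1 complex (1nM) preincubated with compound 15 min at room temperature, then Ub-Rho substrate (150nM final) added. Fluorescence read kinetically at 480/540 nm, 6 reads every 60 seconds. Buffer: 50mM HEPES pH 7.8, 0.5mM EDTA, 0.1 mg/ml BSA, 1mM TCEP, 0.01% Tween-20.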

The target in assay [17] is Cytochrome P450 2D6 (Homo sapiens) (UniProt P10635). The assay is described as follows: qHTS Assay for Inhibitors and Substrates of Cytochrome P450 2D6 (AID 891). Also: potency is read from the fitted curve at half-maximal effect; nearly all actives have a fitted effect of over 60% in size. As to conditions: recombinant CYP2D6, luciferin-ME EGE luminescence; series mostly up to 57.1 µM. The method, boiled down: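 Human CYP2D6 (5 nM) with 30 uM Luciferin-ME EGE (at Km) in 100 mM KPO4, compound preincubated 10 min, then NADPH regeneration system for 60 min at room temperature. Luciferin read by luminescence; normalized to 1.43 uM quinidine.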

Where [18] appears, read: measured here: cell count channel max response.
[19] abbreviates: measured here: lipid channel max response.

Lysosomal acid glucosylceramidase (Homo sapiens), sequence (P04062 whole entry, looked up): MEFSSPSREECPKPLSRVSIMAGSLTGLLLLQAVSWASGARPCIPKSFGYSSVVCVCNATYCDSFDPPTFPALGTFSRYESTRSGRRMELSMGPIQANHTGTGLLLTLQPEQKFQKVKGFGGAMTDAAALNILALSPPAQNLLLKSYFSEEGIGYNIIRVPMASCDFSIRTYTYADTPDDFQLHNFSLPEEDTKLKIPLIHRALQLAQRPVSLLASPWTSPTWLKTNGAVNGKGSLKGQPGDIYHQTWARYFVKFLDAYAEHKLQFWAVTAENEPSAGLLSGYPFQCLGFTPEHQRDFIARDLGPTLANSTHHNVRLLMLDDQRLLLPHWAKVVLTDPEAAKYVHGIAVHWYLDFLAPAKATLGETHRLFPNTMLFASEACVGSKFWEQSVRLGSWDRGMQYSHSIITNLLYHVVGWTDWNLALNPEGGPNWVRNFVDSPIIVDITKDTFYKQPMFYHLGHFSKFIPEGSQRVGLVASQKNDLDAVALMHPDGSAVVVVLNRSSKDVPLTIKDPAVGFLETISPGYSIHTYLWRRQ
Glucocorticoid receptor (Homo sapiens), sequence (P04150 whole entry, looked up, the tested form may be a part): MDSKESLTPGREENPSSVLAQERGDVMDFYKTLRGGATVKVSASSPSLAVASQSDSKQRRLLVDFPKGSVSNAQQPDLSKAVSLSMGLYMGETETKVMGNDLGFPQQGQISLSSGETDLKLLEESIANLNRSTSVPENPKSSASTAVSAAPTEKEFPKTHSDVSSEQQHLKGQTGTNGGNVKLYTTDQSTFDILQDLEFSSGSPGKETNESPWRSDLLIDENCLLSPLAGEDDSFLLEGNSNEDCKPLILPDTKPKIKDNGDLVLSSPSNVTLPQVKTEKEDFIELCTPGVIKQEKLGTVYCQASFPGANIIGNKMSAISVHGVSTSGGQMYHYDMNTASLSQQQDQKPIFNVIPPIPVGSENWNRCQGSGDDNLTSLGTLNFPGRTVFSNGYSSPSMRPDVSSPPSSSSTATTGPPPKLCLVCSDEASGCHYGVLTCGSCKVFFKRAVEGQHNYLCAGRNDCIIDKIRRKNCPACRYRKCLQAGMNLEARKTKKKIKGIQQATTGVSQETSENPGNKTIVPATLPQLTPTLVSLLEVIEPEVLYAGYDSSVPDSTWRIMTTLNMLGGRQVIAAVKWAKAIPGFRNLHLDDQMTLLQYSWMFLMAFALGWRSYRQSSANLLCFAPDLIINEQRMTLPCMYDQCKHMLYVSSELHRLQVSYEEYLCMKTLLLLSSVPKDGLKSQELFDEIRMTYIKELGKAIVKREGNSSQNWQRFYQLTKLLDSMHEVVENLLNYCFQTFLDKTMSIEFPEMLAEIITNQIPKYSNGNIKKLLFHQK
Cytochrome P450 1A2 (Homo sapiens), sequence (P05177 whole entry, looked up): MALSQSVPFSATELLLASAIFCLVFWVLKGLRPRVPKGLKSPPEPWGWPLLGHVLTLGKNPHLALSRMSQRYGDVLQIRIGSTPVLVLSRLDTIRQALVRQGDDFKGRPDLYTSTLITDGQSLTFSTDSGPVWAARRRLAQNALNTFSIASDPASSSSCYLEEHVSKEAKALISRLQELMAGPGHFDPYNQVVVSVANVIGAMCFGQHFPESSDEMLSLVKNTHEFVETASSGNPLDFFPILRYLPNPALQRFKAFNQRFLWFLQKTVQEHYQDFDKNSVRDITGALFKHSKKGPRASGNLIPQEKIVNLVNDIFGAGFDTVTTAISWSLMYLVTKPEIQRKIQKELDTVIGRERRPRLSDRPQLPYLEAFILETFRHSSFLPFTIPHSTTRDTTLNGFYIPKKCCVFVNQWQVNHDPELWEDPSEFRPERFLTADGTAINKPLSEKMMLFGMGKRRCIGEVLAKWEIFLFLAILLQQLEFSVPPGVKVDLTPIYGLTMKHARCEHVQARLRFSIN
Cytochrome P450 3A4 (Homo sapiens), sequence (P08684 whole entry, looked up): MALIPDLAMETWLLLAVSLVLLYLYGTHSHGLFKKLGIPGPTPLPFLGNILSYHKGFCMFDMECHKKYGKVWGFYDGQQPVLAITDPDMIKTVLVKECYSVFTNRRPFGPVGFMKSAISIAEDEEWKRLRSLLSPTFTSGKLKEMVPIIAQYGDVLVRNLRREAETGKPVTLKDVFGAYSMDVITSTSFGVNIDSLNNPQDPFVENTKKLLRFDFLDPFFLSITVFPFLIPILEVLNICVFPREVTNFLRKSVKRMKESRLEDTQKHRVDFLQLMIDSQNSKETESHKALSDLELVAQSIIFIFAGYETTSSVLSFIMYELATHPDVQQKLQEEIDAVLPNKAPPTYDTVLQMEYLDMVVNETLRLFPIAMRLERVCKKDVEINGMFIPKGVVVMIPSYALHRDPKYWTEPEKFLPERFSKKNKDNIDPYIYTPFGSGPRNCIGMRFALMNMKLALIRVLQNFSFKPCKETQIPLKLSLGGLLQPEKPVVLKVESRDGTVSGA
3',5'-cyclic-AMP phosphodiesterase 4B (Homo sapiens), sequence (Q07343 whole entry, looked up): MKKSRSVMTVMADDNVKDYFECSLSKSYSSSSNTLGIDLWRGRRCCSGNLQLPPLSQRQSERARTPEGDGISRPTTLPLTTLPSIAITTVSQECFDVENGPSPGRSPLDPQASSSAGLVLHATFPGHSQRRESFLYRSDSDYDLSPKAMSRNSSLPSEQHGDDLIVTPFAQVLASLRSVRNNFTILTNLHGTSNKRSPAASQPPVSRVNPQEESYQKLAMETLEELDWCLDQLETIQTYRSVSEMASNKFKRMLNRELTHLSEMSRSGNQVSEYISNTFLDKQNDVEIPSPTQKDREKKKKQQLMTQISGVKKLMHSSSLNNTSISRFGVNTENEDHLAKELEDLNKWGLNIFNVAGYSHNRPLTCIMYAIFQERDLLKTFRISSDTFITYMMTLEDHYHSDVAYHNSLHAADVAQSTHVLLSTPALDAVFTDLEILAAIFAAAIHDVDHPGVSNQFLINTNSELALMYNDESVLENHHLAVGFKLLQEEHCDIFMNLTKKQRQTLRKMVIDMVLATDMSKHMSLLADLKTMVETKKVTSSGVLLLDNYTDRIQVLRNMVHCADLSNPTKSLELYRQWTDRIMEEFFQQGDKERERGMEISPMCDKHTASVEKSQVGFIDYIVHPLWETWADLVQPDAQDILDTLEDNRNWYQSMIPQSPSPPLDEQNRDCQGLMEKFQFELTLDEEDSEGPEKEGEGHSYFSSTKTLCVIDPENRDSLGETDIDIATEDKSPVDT
Cytochrome P450 2C9 (Homo sapiens), sequence (P11712 whole entry, looked up): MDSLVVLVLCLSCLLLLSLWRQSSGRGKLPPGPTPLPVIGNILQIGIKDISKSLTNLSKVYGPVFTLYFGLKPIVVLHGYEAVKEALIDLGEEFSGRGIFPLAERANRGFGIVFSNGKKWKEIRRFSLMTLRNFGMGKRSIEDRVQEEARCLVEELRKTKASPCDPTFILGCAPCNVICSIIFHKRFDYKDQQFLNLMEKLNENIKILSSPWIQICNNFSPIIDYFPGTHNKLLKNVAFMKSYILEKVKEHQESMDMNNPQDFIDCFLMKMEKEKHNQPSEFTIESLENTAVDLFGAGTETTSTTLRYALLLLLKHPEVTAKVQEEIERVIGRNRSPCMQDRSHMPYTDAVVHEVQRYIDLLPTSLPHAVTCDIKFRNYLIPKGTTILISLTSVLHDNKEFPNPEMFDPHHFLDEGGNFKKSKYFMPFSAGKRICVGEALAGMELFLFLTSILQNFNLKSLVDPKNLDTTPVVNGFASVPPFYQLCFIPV
Ubiquitin carboxyl-terminal hydrolase 1 (Homo sapiens), sequence (O94782 whole entry, looked up): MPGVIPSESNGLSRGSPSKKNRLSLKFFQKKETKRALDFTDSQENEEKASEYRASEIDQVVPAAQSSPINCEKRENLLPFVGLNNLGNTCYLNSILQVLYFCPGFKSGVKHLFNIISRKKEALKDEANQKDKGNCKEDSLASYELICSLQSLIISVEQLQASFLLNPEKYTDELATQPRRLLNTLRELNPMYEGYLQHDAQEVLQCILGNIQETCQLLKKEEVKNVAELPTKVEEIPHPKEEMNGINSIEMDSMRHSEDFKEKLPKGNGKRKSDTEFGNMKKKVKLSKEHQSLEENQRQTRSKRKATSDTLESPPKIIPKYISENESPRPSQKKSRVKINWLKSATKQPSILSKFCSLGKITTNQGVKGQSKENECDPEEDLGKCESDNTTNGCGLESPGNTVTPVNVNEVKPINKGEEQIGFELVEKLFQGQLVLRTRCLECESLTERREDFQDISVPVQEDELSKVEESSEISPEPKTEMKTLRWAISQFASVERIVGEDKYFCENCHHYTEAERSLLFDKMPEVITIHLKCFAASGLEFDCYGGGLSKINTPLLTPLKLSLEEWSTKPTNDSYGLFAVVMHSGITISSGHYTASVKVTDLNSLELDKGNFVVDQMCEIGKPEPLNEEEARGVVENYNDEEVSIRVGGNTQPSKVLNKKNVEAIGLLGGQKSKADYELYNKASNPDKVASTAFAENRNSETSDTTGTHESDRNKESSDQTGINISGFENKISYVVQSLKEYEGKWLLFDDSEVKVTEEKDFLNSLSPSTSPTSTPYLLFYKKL
Cytochrome P450 2D6 (Homo sapiens), sequence (P10635 whole entry, looked up): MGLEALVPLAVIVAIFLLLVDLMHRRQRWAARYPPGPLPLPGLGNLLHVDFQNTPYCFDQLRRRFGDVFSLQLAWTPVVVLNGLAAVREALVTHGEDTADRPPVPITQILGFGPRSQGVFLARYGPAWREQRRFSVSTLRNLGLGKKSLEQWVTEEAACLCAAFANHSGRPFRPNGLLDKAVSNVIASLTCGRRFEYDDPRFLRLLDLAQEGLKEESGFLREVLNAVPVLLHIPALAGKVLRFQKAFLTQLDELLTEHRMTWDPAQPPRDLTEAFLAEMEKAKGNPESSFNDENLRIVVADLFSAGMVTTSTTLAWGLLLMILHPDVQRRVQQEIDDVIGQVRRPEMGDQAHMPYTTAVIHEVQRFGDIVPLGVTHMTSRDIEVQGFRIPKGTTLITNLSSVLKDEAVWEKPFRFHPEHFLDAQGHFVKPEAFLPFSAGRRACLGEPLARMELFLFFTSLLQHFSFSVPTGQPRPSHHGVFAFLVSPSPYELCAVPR

Take `COC(=O)N1CCC2(CCCN(c3ccc(-c4ccccc4)cc3)C2)CC1`: the figures for the Potency in [1], in assay [2] and in assay [5] were > 11.4 µM (inactive), 20 µM (active) and > 46 µM (inactive), respectively. The results for the activity change, negative = inhibition in assay [3] and in assay [9] were -18.6% (inactive) and -29.2% (inactive), respectively. For the same compound, in assay [4], the activity, negative = inhibition is 3.59% (inactive). Further, in assay [6], the result was inactive. The Potency result in [7], in [8] and in assay [10] was “inactive” in each case. Further, the max response in assay [9] (setting [18]) was 11%; in assay [9] (setting [19]) it was -21.4%.
Take `CN(C)c1ccc(-c2nc(N(C)Cc3ccco3)c3ccccc3n2)cc1`: the Potency in [1] is 6.72 µM (active); in [2] it was 0.631 µM (active); in assay [12], > 46 µM (inactive); in [5], > 46 µM (inactive). In addition, the figures for the activity change, negative = inhibition in [11], in assay [13] and in assay [9] were 25.1% (inactive), 33.8% [at 2.29 µM] (inactive) and 10.8% (inactive), respectively. Besides, the activity, negative = inhibition in assay [4] is 26.1% (inactive). Besides, the result in [6], in assay [14] and in assay [15] was inactive. Also, the Potency result in assay [7], in assay [8], in assay [16] and in assay [10] was “inactive” each time. Further, the max response in assay [9] (setting [18]) came to 0.88%; in [9] (setting [19]), 11.3%.
Turning to `Cn1cccc1C(=O)N1CCC[C@@]2(CCN(Cc3ccccc3)C2)C1`, the Potency was > 11.4 µM (inactive) in [1], 10 µM (active) in assay [2], > 46 µM (inactive) in [5] and 2 µM (active) in [17]. The activity change, negative = inhibition in assay [11] is -8.23% (inactive); in [3], -14.1% (inactive); in assay [9], 3.81% (inactive). Also, the compound was classed as inactive in [6]. Moreover, the Potency entry in assay [7], in [8] and in [10] was “inactive” in each case. Also, the max response in assay [9] (setting [18]) worked out at 5.36%; in assay [9] (setting [19]), 9.58%.
